Experiment in all cases: DAPPL (digital affinity profiling via proximity ligation, sequencing); 10 mM Tris-HCl pH 7.5, 50 mM NaCl, 1 mM DTT, 4% glycerol, room temperature, 30 min; GST-TFs on glutathione beads, 16-mer random dsDNA library, 0.1% formaldehyde crosslink after washing; high values mean tight binding
In one test the target is T1, FEV (Homo sapiens, UniProt Q99581 1-238).
T1 sequence: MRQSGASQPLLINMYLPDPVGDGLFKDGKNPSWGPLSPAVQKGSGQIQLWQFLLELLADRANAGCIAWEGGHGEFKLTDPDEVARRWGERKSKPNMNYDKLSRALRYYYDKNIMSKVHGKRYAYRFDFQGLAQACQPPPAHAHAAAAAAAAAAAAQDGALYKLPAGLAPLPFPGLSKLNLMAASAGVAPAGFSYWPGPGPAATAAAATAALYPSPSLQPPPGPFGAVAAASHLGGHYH
The following applies: protein: recombinant; tags: N-terminal GST; dsDNA, one strand shown. In a few lines:
(§1)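 Beads coated with glutathione captured GST-fused human transcription factors that had been expressed in yeast, and the factors were then given DNA barcodes and pooled with a tag-only sample. The pools were incubated with 200 nmole of a random double-stranded 16-mer DNA library in Tris/NaCl/DTT/glycerol buffer for 30 min at room temperature, washed, crosslinked with 0.1% formaldehyde and proximity-ligated with BsaI/T4 ligase at 37 °C for 1 h. PCR amplification and Illumina NextSeq500 sequencing came last. Binding signal is each hexamer's read frequency for a factor divided by its frequency for the tag-only sample.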

The next test addresses ETV5 (Homo sapiens, UniProt P41161 1-510). The following applies: protein: recombinant; tags: N-terminal GST; dsDNA, one strand shown. In a few lines:
as §1

The next test deals with HSF1 (Homo sapiens, UniProt Q00613 1-529). The conditions noted are these: protein: recombinant; tags: N-terminal GST; chain copies: 3; dsDNA, one strand shown. In a few lines:
as §1

A further test addresses T2, SPIC (Homo sapiens, UniProt Q8N5J4 1-248).
T2 sequence: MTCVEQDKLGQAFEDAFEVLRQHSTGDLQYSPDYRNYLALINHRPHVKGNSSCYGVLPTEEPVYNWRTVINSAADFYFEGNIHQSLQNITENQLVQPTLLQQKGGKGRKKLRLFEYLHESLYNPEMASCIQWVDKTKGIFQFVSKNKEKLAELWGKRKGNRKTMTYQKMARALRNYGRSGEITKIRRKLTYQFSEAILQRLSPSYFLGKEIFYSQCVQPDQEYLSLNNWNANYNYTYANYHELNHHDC
The conditions noted are these: protein: recombinant; tags: N-terminal GST; dsDNA, one strand shown. Put shortly: as §1

The next test deals with ELF4 (Homo sapiens, UniProt Q99607 1-663). The following applies: protein: recombinant; tags: N-terminal GST; dsDNA, one strand shown. In a few lines: as §1
A further test has as its target T3, ELK4 (Homo sapiens, UniProt P28324-2 1-405).
T3 sequence: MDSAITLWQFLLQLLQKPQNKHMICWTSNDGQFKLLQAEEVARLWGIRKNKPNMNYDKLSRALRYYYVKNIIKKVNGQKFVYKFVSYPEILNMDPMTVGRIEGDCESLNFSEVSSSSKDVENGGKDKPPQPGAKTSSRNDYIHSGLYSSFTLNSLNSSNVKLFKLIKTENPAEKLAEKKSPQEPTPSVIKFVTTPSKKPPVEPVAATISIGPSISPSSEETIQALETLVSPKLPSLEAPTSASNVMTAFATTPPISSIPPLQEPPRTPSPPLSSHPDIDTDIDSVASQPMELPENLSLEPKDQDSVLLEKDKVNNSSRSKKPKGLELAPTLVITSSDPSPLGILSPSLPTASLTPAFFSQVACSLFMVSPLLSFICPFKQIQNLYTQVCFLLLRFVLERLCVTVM
The conditions noted are these: protein: recombinant; tags: N-terminal GST; dsDNA, one strand shown. In a few lines: as §1

Another test deals with T4, ETV2 (Homo sapiens, UniProt O00321 1-342).
T4 sequence: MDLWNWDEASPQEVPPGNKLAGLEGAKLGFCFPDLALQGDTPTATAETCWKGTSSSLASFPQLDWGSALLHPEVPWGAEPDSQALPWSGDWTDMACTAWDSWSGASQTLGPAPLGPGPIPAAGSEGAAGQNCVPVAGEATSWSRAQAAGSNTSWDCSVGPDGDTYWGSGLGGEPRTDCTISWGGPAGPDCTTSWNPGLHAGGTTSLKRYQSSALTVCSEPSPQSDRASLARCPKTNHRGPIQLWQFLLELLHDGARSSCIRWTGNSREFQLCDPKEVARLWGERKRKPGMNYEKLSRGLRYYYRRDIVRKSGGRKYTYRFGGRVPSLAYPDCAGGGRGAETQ
The following applies: protein: recombinant; tags: N-terminal GST; dsDNA, one strand shown. Put shortly: as §1

The target of a further test is T5, ELF3 (Homo sapiens, UniProt P78545 1-371).
T5 sequence: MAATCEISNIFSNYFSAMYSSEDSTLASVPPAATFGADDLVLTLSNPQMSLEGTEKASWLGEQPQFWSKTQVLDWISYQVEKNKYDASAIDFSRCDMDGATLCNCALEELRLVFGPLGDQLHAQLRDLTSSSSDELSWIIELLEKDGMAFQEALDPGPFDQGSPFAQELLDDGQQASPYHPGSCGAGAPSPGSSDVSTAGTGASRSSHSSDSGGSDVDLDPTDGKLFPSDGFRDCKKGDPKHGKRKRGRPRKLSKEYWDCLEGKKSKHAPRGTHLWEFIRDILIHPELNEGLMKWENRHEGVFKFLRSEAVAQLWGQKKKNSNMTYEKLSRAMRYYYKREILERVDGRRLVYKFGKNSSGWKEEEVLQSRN
The conditions noted are these: protein: recombinant; tags: N-terminal GST; dsDNA, one strand shown. In a few lines:
as §1

Another test deals with CRX (Homo sapiens, UniProt O43186 1-299). The conditions noted are these: protein: recombinant; tags: N-terminal GST; dsDNA, one strand shown. In a few lines: as §1
The next test deals with ETV1 (Homo sapiens, UniProt P50549 1-477). The conditions noted are these: protein: recombinant; tags: N-terminal GST; dsDNA, one strand shown. In a few lines:
as §1

Another test concerns the target T6, ERF (Homo sapiens, UniProt P50548 1-548).
T6 sequence: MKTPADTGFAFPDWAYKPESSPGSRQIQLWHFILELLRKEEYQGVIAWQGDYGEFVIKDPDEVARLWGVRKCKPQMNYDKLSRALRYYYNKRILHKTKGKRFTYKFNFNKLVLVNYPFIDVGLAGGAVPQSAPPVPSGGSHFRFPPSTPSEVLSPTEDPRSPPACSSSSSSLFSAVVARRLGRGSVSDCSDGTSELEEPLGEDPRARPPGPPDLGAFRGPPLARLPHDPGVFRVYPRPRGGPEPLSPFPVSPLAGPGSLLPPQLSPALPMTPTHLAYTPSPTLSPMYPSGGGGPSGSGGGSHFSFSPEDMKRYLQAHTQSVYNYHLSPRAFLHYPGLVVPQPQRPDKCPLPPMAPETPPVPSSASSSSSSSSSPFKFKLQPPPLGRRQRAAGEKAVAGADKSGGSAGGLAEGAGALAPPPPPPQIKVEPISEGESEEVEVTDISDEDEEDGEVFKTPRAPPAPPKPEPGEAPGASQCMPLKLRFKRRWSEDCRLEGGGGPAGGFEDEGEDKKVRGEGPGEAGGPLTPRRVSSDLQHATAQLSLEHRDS
The following applies: protein: recombinant; tags: N-terminal GST; dsDNA, one strand shown. In a few lines: as §1

The target of a further test is T7, ETV3L (Homo sapiens, UniProt Q6ZN32 1-361).
T7 sequence: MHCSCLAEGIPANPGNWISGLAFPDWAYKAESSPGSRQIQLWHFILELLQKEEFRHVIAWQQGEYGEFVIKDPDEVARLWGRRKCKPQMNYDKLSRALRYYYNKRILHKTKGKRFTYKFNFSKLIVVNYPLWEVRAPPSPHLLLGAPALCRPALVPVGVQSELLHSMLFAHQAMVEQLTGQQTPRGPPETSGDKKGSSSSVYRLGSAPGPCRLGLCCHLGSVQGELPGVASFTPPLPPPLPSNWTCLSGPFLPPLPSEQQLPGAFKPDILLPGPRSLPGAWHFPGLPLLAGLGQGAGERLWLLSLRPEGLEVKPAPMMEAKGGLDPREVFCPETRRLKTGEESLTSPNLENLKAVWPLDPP
The following applies: protein: recombinant; tags: N-terminal GST; dsDNA, one strand shown. In a few lines: as §1

Another test deals with T8, ETS2 (Homo sapiens, UniProt P15036 1-469).
T8 sequence: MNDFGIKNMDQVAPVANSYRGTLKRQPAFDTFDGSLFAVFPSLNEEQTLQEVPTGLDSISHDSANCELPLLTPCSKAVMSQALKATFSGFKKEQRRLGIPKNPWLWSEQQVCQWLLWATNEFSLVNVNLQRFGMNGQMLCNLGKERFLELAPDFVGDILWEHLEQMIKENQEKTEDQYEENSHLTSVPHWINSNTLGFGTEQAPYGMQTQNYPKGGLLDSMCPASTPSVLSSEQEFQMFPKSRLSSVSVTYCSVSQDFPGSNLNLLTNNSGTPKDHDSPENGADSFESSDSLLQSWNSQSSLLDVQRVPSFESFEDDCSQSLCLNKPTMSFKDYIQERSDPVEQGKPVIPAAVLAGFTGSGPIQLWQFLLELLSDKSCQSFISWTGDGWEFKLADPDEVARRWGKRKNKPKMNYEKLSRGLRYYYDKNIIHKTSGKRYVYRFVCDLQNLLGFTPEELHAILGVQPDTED
The following applies: protein: recombinant; tags: N-terminal GST; dsDNA, one strand shown. Put shortly:
as §1

The target in the next test is T9, SPDEF (Homo sapiens, UniProt O95238 1-335).
T9 sequence: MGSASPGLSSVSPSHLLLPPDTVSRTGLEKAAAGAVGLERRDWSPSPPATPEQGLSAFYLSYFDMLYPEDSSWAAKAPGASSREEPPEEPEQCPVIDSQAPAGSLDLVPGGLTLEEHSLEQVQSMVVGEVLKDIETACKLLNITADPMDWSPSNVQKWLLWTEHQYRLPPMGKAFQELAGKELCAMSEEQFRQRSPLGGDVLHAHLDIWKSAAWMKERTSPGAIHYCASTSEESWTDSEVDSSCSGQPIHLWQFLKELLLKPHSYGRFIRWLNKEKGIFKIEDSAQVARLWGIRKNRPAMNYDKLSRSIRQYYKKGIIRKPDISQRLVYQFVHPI
The following applies: protein: recombinant; tags: N-terminal GST; dsDNA, one strand shown. In a few lines:
as §1

A further test addresses T10, ETV7 (Homo sapiens, UniProt Q9Y603 1-341).
T10 sequence: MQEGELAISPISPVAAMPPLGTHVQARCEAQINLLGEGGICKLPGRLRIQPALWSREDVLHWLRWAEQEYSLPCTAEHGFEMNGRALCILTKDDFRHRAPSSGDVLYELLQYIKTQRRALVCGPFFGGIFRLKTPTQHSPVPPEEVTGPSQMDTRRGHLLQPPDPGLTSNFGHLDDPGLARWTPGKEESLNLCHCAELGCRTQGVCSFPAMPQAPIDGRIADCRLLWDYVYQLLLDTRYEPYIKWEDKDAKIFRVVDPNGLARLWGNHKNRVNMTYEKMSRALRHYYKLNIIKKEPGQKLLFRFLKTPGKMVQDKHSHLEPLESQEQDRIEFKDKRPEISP
The following applies: protein: recombinant; tags: N-terminal GST; dsDNA, one strand shown. In a few lines:
as §1

A further test concerns the target T11, ELF5 (Homo sapiens, UniProt Q9UKW6-2 1-255).
T11 sequence: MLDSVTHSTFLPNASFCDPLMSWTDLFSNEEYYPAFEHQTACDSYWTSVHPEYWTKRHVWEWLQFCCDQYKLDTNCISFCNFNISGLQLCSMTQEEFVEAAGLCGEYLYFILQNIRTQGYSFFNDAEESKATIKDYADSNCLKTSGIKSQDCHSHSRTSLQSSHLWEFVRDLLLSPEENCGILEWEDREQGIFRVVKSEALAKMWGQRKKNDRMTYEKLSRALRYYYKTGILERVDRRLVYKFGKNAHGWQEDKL
The following applies: protein: recombinant; tags: N-terminal GST; dsDNA, one strand shown. Put shortly:
as §1

The target of another test is T12, ETV3 (Homo sapiens, UniProt P41162-2 1-143).
T12 sequence: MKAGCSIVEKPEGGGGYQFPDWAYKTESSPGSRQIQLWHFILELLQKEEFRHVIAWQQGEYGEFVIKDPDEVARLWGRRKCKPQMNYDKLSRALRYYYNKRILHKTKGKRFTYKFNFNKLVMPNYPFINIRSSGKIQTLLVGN
The conditions noted are these: protein: recombinant; tags: N-terminal GST; dsDNA, one strand shown. In a few lines: as §1

Another test has as its target ETV6 (Homo sapiens, UniProt P41212 1-452). The conditions noted are these: protein: recombinant; tags: N-terminal GST; dsDNA, one strand shown. Put shortly: as §1

This passage reports binding signal results from paper PMC7862700, “An all-to-all approach to the identification of sequence-specific readers for epigenetic DNA modifications on cytosine”.

Chain of ETV6 (P41212 whole entry): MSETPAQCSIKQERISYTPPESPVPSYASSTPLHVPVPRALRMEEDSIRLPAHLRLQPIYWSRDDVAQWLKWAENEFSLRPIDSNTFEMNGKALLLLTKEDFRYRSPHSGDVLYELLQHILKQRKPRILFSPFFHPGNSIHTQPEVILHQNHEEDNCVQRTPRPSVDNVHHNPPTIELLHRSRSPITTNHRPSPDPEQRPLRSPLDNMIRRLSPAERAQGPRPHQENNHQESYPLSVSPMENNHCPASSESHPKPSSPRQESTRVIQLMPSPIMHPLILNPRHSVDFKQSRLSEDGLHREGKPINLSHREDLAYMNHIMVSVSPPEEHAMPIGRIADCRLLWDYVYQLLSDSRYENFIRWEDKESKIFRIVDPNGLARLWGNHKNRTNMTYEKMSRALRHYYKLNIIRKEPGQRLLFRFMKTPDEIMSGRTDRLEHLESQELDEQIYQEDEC
Chain of ETV1 (P50549 whole entry): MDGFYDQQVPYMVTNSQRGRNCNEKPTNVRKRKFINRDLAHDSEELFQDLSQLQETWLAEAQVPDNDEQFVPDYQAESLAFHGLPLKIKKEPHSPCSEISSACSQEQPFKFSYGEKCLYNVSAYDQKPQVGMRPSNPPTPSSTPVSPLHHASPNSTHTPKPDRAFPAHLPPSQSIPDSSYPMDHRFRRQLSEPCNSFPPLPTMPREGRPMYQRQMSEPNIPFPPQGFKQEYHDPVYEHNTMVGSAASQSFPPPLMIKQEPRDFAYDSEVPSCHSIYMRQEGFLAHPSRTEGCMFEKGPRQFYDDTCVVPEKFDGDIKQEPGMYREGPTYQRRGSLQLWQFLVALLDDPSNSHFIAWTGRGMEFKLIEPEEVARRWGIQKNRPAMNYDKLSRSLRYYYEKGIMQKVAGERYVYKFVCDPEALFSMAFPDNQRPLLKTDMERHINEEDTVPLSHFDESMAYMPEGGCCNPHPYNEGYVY
Chain of ETV5 (P41161 whole entry): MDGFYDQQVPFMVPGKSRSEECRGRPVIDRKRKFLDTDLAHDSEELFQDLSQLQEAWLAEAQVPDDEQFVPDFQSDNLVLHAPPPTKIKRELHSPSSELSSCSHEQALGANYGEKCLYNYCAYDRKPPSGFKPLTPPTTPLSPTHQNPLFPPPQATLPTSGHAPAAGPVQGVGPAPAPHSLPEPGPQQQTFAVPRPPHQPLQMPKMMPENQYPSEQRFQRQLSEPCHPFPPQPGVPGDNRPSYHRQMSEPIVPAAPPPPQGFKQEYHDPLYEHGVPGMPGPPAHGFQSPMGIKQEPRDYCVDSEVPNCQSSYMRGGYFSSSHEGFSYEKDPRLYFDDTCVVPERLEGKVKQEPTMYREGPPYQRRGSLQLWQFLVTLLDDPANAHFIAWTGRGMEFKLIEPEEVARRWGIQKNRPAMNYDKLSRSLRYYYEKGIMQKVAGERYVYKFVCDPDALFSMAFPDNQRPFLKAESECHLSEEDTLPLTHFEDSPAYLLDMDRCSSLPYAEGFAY
Chain of HSF1 (Q00613 whole entry): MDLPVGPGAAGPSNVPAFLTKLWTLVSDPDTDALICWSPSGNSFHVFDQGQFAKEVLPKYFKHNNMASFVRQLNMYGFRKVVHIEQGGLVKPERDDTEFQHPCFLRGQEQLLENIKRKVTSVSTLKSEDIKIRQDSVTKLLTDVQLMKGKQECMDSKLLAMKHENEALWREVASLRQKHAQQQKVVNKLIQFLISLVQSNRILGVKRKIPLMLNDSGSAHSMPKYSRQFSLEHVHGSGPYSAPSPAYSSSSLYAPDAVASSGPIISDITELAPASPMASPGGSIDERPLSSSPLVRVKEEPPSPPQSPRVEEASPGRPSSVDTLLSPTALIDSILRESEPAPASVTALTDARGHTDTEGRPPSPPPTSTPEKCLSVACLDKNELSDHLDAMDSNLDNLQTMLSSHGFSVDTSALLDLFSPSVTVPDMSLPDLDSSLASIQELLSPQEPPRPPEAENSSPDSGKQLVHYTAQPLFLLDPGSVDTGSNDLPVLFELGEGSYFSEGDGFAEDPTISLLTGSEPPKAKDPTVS
Chain of ELF4 (Q99607 whole entry): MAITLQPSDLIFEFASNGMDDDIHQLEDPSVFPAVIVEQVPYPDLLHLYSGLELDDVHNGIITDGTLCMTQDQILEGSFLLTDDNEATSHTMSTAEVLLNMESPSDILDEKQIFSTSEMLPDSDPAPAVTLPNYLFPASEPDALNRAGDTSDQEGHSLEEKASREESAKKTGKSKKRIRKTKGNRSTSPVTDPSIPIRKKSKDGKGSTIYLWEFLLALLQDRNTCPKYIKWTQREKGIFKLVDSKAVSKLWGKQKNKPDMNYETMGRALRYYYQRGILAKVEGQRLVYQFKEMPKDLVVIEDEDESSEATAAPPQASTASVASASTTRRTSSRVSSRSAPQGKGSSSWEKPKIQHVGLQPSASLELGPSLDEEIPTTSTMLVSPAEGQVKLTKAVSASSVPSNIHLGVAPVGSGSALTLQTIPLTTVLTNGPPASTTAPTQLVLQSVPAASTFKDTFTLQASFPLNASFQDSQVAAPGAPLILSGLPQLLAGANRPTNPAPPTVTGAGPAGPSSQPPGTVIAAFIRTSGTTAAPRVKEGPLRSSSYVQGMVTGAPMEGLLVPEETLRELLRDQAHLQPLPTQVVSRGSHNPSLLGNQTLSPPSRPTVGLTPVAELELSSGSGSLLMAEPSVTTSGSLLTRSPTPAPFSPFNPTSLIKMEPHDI
Chain of CRX (O43186 whole entry): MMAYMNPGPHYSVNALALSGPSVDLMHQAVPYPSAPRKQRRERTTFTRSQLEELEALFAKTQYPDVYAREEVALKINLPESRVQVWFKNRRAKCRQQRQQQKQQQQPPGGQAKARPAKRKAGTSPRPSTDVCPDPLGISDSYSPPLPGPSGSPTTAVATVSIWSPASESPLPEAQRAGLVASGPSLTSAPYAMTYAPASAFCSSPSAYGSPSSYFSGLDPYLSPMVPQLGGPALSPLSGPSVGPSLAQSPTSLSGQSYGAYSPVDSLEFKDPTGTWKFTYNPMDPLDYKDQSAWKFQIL

ATCATC: the binding signal in the test with FEV was 1.11 fold enrichment (6-mer frequency, TF over GST control); in the test with ETV5, 1.1 fold enrichment (6-mer frequency, TF over GST control); in the test with HSF1 it was 1.4 fold enrichment (6-mer frequency, TF over GST control); in the test with SPIC, 1.24 fold enrichment (6-mer frequency, TF over GST control); in the test with ELF4 it was 1.17 fold enrichment (6-mer frequency, TF over GST control); in the test with ELK4 it was 1.31 fold enrichment (6-mer frequency, TF over GST control). Further, the binding signal with ETV2 was 1.21 fold enrichment (6-mer frequency, TF over GST control); with ELF3, 1.26 fold enrichment (6-mer frequency, TF over GST control); with CRX, 1.56 fold enrichment (6-mer frequency, TF over GST control); in the test with ETV1 it was 1.12 fold enrichment (6-mer frequency, TF over GST control); with ERF, 1.08 fold enrichment (6-mer frequency, TF over GST control); in the test with ETV3L it was 1.23 fold enrichment (6-mer frequency, TF over GST control). The binding signal with ETS2 is 1.25 fold enrichment (6-mer frequency, TF over GST control); with SPDEF it was 1.16 fold enrichment (6-mer frequency, TF over GST control); in the test with ETV7, 1 fold enrichment (6-mer frequency, TF over GST control); with ELF5, 1.17 fold enrichment (6-mer frequency, TF over GST control); with ETV3, 1.23 fold enrichment (6-mer frequency, TF over GST control); with ETV6, 1.1 fold enrichment (6-mer frequency, TF over GST control).
